# Compound activity deposited in PubChem BioAssay by several laboratories.
# This is a sample that favours compounds with a hit; in the whole collection about 27% have one here.
# CYP2C9 act = increases human cytochrome P450 2C9 activity; recombinant CYP2C9, luciferin-H conversion, luminescence; stronger effect = higher value; factor 1 = untreated enzyme, 0 = blocked; activation factor at 5 µM; 96,000 compounds, 1.4% hits; AID 1024;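 active = activation factor of 2 or more for CYP2C9 at a 5 µM dose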;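 also: 0 = sulfaphenazole-blocked wells and 1 = vehicle-only wells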
# CYP2C19 inh = inhibitors of human CYP2C19; P33261; CYP2C19 Supersomes, luciferin-H EGE luminescence, 30 min; inhibition, % at 5 µM; 96,000 compounds, 21% hits;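 active = CYP2C19 inhibition above a set limit at 5 µM in the primary screen, cut at about 50% in these data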;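 also: plate controls were negative control wells for no effect and 2.5 mM tranylcypromine positive control for full effect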
# Target sequence (P33261 whole entry, looked up): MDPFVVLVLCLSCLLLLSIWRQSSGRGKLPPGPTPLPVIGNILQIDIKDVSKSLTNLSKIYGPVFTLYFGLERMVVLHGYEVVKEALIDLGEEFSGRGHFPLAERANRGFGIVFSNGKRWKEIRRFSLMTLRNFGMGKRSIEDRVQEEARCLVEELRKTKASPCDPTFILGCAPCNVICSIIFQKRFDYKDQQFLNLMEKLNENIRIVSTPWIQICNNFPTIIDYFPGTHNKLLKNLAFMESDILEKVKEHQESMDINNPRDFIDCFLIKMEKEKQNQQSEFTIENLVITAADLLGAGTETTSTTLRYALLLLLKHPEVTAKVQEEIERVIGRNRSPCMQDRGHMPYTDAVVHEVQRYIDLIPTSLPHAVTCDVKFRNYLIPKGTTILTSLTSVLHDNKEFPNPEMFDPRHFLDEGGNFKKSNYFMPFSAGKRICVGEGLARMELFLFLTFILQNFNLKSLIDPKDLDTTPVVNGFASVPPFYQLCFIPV
# CYP2C19 act = cytochrome P450 2C19 (human) activation | P33261 | recombinant CYP2C19, luciferin-H EGE luminescence; stronger effect = higher value; 0 = fully inhibited enzyme, 1 = untreated enzyme | activation factor at 5 µM | 96,000 tested, under 10 active;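 active = activation factor of at least 2 at 5 µM in the primary screen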;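 also: 0 = wells with 2.5 mM tranylcypromine and 1 = vehicle-only wells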
# EphB4 ephrin blk = EphB4-ephrin-B2 interaction antagonism | EphB4 LBD / TNYL-RAW-Alexa532 peptide, fluorescence polarization | P54760 | inhibition, % at 7 µM | 97,000 compounds, 0.15% hits | AID 720;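 active = inhibition above the screen-wide mean inhibition plus 3 SD, cut at about 15% in these data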;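 also: 0% = DMSO wells and 100% = excess unlabeled TNYL-RAW peptide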
# CYP2C9 inhib = human CYP2C9 inhibition | 96,000 compounds, 20% hits | AID 777 | inhibition, % at 5 µM | CYP2C9 Supersomes, luciferin-H conversion, luminescence;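 active = blocking of liver enzyme CYP2C9 beyond about 50% at 5 µM, limit read from the data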
# The depositor's hits bear a star; . = not tested or not shown.
SMILES,CYP2C9 act,CYP2C19 inh,CYP2C19 act,EphB4 ephrin blk,CYP2C9 inhib
COc1ccc(N2CCN(C(CNC(=O)c3ccc4c(c3)OCO4)c3cccnc3)CC2)cc1 (configuration not stated),0.7,17,0.8,-6,28
Cn1c(=O)c(C(=O)Nc2cccnc2)c(O)c2ccccc21,.,.,.,3,.
COc1ccc(OC)c(NC(=O)COC(=O)c2ccc(-n3cnnn3)cc2)c1,0.8,63*,0.4,-9,21
CCn1c(SCc2nc3ccccc3c(=O)[nH]2)nnc1-c1ccncc1,0.6,94*,0.1,3,37
COC(=O)C1=C(C(=O)OC)SC2(S1)C(C(=O)OC)=C(C(=O)OC)SC1=C2c2cc(C)cc(C)c2NC1(C)C,0.2,67*,0.3,0,79*
CC1CN(C(=O)c2cc3ccccc3oc2=O)CC(C)O1 (configuration not stated),1.8,-1,1,.,-79
Cc1cccc(OCCCC(=O)Nc2ccc(N3CCCCC3)cc2)c1,0.8,23,0.8,-8,18
COc1ccc(-c2nn(C)c(=O)c3ccccc23)cc1NC(=O)Cn1nc(C)c2ccccc2c1=O,0.4,30,0.7,-8,58*
CCOC(=O)N1CCN(c2c(N3CCc4ccccc43)c(=O)c2=O)CC1,0.9,42,0.6,1,15
C(=N\N1CCN(Cc2ccccc2)CC1)/c1cccs1,0.9,60*,0.4,-9,13
N#Cc1nc(-c2ccco2)oc1NCCCn1ccnc1,0.2,86*,0.1,-4,84*
CCOC(=O)CSc1nc2ccccc2c(=O)n1Cc1ccco1,0.8,7,0.9,.,19
Cc1ccc(-c2nnn(CC(=O)Nc3cccc4c3CCCC4)n2)o1,0.9,52*,0.5,-2,13
O=C(COC(=O)c1ccccn1)Nc1cccc(Cl)c1,0.9,30,0.7,.,14
CC(C)Cc1nc(S(=O)(=O)c2ccc(Cl)cc2)c(N2CCOCC2)o1,1,57*,0.4,1,4
O=C(COC(=O)C(O)c1ccccc1)c1ccc2c(c1)OCCO2 (configuration not stated),.,.,.,-2,.
O=C(Nc1nnc(SCc2ccc(F)cc2)s1)C1Cc2ccccc2CN1C(=O)c1ccco1 (configuration not stated),0.5,29,0.7,-5,49
Cc1cc(N2CCCC2)ccc1/C=N/n1cnnc1,0.1,99*,0,0,86*
c1ccc(C[n+]2cccc3c4ccccc4ccc32)cc1,1.3,0,1,0,-31
Cc1ccc(N2CC(C(=O)NCCC(C)C)CC2=O)cc1 (configuration not stated),.,.,.,2,.
COc1ccc(C)cc1-n1nnnc1SCC1CCCCO1 (configuration not stated),0.3,100*,0,13,73*
COc1ccc(S(=O)(=O)N2CCCCCC2)cc1C(=O)OCc1c(C)noc1C,0.1,50*,0.5,1,86*
CN1/C(=C\C(=O)COC(=O)C2COc3ccccc3O2)C(C)(C)c2ccccc21 (configuration not stated),1,-1,1,8,3
COC(=O)C1=C(C)NC2=C(C(=O)CCC2)C1c1coc2ccccc2c1=O (configuration not stated),0.9,39,0.6,.,10
O=c1cc(CSc2nnnn2-c2ccccc2)nc2nc[nH]n12,0.7,1,1,0,28
SMILES,CYP2C9 act,CYP2C19 inh,CYP2C19 act,EphB4 ephrin blk,CYP2C9 inhib
COc1ccc2c(c1)C1(C)CC(C)(C)N2C(=O)N1c1ccccc1 (configuration not stated),0.9,23,0.8,-9,6
COc1ccc(N(CC(=O)NCC2CCCO2)S(=O)(=O)c2ccc(C)cc2)cc1OC (configuration not stated),0.4,-24,1.2,6,55*
CCN(CC)c1ccc(N2C(=O)/C(=C\c3cccs3)SC2=S)cc1,1.3,-13,1.1,0,-31
CCN1CCN(CC(=O)Nc2ccc(C)cc2C)C(=O)C1=O,0.5,24,0.8,-4,50
C=C(C)CSc1nc2ncc(Cl)cc2[nH]1,0.6,4,1,-8,38
Cc1nc(N2CCOCC2)c(C#N)c(C)c1Br,0.8,56*,0.4,7,20
Cc1cc(C)c(S(=O)(=O)n2ccc3ccccc32)c(C)c1,1.2,30,0.7,0,-18
COc1ccc(S(=O)(=O)Cc2ccc(C(=O)N3CCN(c4ccccn4)CC3)o2)cc1,0.2,30,0.7,0,81*
CCCc1cc(=O)[nH]c(SCC(=O)N(CC(C)C)C2CCS(=O)(=O)C2)n1 (configuration not stated),1,-6,1.1,3,-4
COc1ccccc1CNc1nc2ccccc2n1CCN1CCCCC1,1,4,1,-1,5
Cc1cc(C(=O)Nc2nc3c(s2)CCCC3)cs1,0.8,3,1,.,16
O=S(=O)(/C=C/c1ccccc1)Oc1ccccc1,1.1,79*,0.2,-3,-7
CC1(C)CC2(CCO1)OC(=O)CC2C(=O)Nc1cccc2ccccc12 (configuration not stated),0.8,39,0.6,0,21
O=C(NCCCN1CCCC1=O)NC12CC3CC(CC(C3)C1)C2,1.1,5,1,16*,-6
CC(OC(=O)C1CCCO1)C(=O)NC1CCCC1 (configuration not stated),0.9,24,0.8,-1,11
COc1cccc(-n2nnc3c(=O)n(Cc4ccccc4Cl)cnc32)c1,.,.,.,2,.
CC(C)CCNc1ncnc2c1nnn2Cc1ccccc1Cl,2.4*,15,0.8,.,-139
Cc1ccc(C(=O)CSC2=C(C#N)C(c3ccco3)CC(=O)N2)c(C)c1 (configuration not stated),0,49,0.5,-6,98*
Cc1nc(-c2cccc(NS(=O)(=O)c3ccc4ccccc4c3)c2)cs1,1.6,32,0.7,4,-59
Cc1ccc(-c2nc(N/N=C/c3cccc([N+](=O)[O-])c3)c3ccccc3n2)cc1,.,.,.,-6,.
COc1ccc(C(=O)NCCn2ccc3ccccc32)cc1OC,1.1,38,0.6,.,-12
CCC(=O)N(Cc1cc2c(C)cc(C)cc2[nH]c1=O)C1CCCCC1,0.8,19,0.8,6,16
COc1cc(-c2nc(S(=O)(=O)c3ccc(C)cc3)c(N(C)C)o2)cc(OC)c1OC,0.4,13,0.9,11,56*
Cc1ccccc1CSCC(Nc1ccc(C(=O)O)cc1[N+](=O)[O-])C(=O)O (configuration not stated),0.3,-2,1,5,69*
NC(=O)c1cccc(S(=O)(=O)N2CC(c3ccccc3)CC2=O)c1 (configuration not stated),2.2*,56*,0.4,-5,-116
